Measured values: PubChem BioAssay (Tox21)
Inconclusive results are not listed. Activity calls are given as the source filed them. Unless noted, the call rests on the fitted dose curve.

How the values were obtained:
[1] = Nuclear factor erythroid 2-related factor 2/antioxidant responsive element (Nrf2/ARE) small molecule agonists: qHTS cell viability counter screen in human keratinocytes (AID 1919968; active means well fitted curve in the direction sought with a large enough effect in the repeat runs; an effect the other way counts as inactive or inconclusive; further: nearly all actives have a fitted effect of over 55% in size)
In short: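 In human HaCaT keratinocytes stably expressing an ARE-driven luciferase, compound exposure lasted 23 h at 37 C under 5% CO2. Viable cells are quantified with a protease-based fluorogenic reagent (CellTiter-Fluor) read 1 h after addition.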

[2] = Nuclear factor erythroid 2-related factor 2/antioxidant responsive element (Nrf2/ARE) small molecule agonists: luciferase reporter gene qHTS assay in human keratinocytes (AID 1919969); further: nearly all actives have a fitted effect of over 35% in size
[3] = target: Gonadotropin-releasing hormone receptor (Homo sapiens) (UniProt P30968); assay: Human gonadotropin-releasing hormone receptor (GnRHR) small molecule agonists, calcium flux assay in GnRHR-HEK293 cells (AID 1920063); further: nearly all actives have a fitted effect of over 35% in size
Gonadotropin-releasing hormone receptor (Homo sapiens), sequence (P30968 whole entry, looked up): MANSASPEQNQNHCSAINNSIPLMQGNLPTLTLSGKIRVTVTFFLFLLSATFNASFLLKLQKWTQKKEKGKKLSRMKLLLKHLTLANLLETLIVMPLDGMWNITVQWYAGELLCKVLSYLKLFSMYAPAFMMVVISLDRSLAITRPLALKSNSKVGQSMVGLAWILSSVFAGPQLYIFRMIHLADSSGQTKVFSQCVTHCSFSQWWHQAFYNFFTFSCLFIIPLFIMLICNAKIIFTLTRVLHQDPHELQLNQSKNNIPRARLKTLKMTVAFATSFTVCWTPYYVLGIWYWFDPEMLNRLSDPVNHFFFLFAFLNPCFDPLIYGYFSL
In short: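 Intracellular calcium rise is the read-out: engineered human GnRHR HEK293 cells, dye-loaded, are exposed to DMSO-dissolved compounds and fluorescence at Ex/Em 480/540 is tracked for 3 min.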

[4] = target: KiSS-1 receptor (Homo sapiens) (UniProt Q969F8); assay: Human kisspeptin (KISS1R) small molecule agonists, calcium flux assay in KISS1R-HEK293 cells (AID 1920064; active means well fitted curve in the direction sought with a large enough effect in the repeat runs; an effect the other way counts as inactive or inconclusive)
KiSS-1 receptor (Homo sapiens), sequence (Q969F8 whole entry, looked up): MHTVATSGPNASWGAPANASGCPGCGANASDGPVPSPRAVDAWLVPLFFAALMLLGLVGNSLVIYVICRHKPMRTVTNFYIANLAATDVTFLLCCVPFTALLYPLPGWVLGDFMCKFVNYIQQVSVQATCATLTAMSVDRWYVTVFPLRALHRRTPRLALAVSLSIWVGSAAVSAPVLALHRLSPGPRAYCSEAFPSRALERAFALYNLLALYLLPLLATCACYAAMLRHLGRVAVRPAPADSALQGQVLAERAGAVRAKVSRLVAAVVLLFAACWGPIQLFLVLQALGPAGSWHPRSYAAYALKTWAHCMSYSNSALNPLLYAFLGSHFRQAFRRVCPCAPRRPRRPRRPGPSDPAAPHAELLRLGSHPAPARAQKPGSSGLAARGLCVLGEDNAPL
In short: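 Concentration-response testing used 15 concentrations in triplicate on human KISS1R-expressing HEK293 cells. Calcium-dependent fluorescence (Ex/Em 480/540) was followed kinetically for 3 min after compound transfer.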

[5] = G protein-coupled receptor (GPCR) small molecule agonists, calcium flux assay: HEK293 wild type cell line counter screen (AID 1920065)
In short: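 Fluorescence intensity signals activation. After overnight (18 h) culture and a 1 h calcium dye load at 37 C, compounds are added by pin tool and the plate read at 480/540 nm for 3 min in 1 s steps.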

[6] = p53 small molecule agonists, cell-based qHTS assay with human liver microsomes (AID 1963577);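 further: p53 response element beta-lactamase reporter cells with liver microsomes plus NADPH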
In short: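 Steps: plate p53RE-bla cells, incubate 5 h at 37 C; add compound in DMSO; add microsomes (0.5 mg/mL final) and NADPH (0.5 mg/mL final); incubate 16 h at 37 C; add LiveBLAzer, 2 h RT; read fluorescence.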

[7] = p53 small molecule agonists, cell-based qHTS assay with rat liver microsomes (AID 1963578)
In short: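 Metabolic activation is supplied by rat liver microsomes with NADPH (each 0.5 mg/mL final). p53RE-bla cells incubate with compound 16 h at 37 C; reporter activity is measured by LiveBLAzer fluorescence.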

[8] = p53 small molecule agonists, cell-based qHTS assay with human liver microsomes: qHTS cell viability counter screen (AID 1963579); further: nearly all actives have a fitted effect of over 45% in size
In short: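 After the 460/530 nm beta-lactamase read, CellTiter-Glo was added to the same wells and luminescence measured after 30 min at room temperature, giving viability of p53RE-bla cells treated 16 h with compounds plus microsomes and NADPH.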

[9] = p53 small molecule agonists, cell-based qHTS assay with rat liver microsomes: qHTS cell viability counter screen (AID 1963580); further: nearly all actives have a fitted effect of over 45% in size
In short: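 After the beta-lactamase ratio was read, CellTiter-Glo was added to the same wells and luminescence measured at 30 min; cells had been treated 16 h at 37 C with compounds, rat liver microsomes and NADPH (0.5 mg/mL final each).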

[10] = p53 small molecule agonists, cell-based qHTS assay: qHTS cell viability counter screen (AID 1963581); further: nearly all actives have a fitted effect of over 45% in size
In short: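 Luminescence from CellTiter-Glo, reflecting ATP content, serves as the cytotoxicity measure; it is taken after the 2 h reporter substrate step in HCT-116 p53RE-bla cells dosed for 16 h at 37 C.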

[11] = p53 small molecule agonists, cell-based qHTS assay (AID 1963582; active means well fitted activation curve with a large enough effect in the signal ratio in the repeat runs, not every such curve was filed as active; the % refers to the signal ratio)
In short: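 After plating, p53RE-bla cells sat 5 h in the incubator; compounds or DMSO vehicle were pinned in; a 16 h incubation at 37 C followed; FRET substrate was added and, 2 h later at RT, fluorescence was measured.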

[12] = target: 5-hydroxytryptamine receptor 2A (Homo sapiens) (UniProt P28223); assay: 5-hydroxytryptamine receptor 2A (HTR2A) small molecule antagonists, cell-based qHTS assay (AID 1963586); further: nearly all actives have a fitted effect of over 45% in size
5-hydroxytryptamine receptor 2A (Homo sapiens), sequence (P28223 whole entry, looked up): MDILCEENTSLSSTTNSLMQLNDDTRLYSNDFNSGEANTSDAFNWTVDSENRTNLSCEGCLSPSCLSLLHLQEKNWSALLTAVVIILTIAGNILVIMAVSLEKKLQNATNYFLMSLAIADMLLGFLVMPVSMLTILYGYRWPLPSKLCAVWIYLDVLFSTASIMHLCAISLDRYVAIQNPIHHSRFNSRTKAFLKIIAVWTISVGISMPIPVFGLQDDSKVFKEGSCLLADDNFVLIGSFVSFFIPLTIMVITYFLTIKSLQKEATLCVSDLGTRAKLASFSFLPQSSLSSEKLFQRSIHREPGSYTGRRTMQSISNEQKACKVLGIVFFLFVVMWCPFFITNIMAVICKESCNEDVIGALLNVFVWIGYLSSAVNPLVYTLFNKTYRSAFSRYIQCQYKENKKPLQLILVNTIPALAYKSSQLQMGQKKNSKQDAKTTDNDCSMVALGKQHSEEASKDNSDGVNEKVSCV
In short: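 CHO cells stably expressing human HTR2A were plated for 18 h at 37 C, then loaded with calcium dye for 1 h. Compounds were preincubated 5 min at room temperature before DOI (4 nM solution) was added. Kinetic fluorescence was read for 3 min.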

[13] = target: 5-hydroxytryptamine receptor 2A (Homo sapiens) (UniProt P28223); assay: 5-hydroxytryptamine receptor 2A (HTR2A) small molecule agonists, cell-based qHTS assay (AID 1963587); further: nearly all actives have a fitted effect of over 30% in size
In short: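 CHO cells stably expressing human HTR2A, plated 18 h, loaded with calcium dye 1 h at 37 C. Agonist mode: compounds added and intracellular calcium fluorescence recorded kinetically for 2 min at 1 sec intervals.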

[14] = target: Muscarinic acetylcholine receptor M1 (Homo sapiens) (UniProt P11229); assay: Cholinergic receptor muscarinic 1 (CHRM1) small molecule antagonists, cell-based qHTS assay (AID 1963588); further: nearly all actives have a fitted effect of over 40% in size
Muscarinic acetylcholine receptor M1 (Homo sapiens), sequence (P11229 whole entry, looked up): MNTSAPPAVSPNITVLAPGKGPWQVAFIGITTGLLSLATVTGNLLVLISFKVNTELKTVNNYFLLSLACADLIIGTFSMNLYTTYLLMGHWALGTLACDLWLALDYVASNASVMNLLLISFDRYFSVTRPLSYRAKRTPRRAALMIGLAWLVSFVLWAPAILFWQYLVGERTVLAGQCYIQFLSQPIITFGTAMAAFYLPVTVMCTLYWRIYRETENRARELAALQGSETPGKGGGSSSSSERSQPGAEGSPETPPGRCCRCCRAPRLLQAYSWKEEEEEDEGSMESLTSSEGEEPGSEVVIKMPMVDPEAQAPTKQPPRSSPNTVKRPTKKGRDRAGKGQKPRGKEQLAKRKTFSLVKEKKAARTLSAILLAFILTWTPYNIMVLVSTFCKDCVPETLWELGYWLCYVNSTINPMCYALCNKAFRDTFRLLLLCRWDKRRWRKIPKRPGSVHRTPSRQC
In short: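 Compounds were tested at 15 concentrations in three independent runs. Dye-loaded CHRM1-CHO cells were exposed 5 min at room temperature before stimulation by acetylcholine added at 50nM. Intracellular calcium was read kinetically on FDSS for 3 min.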

[15] = target: Muscarinic acetylcholine receptor M1 (Homo sapiens) (UniProt P11229); assay: Cholinergic receptor muscarinic 1 (CHRM1) small molecule agonists, cell-based qHTS assay (AID 1963589); further: nearly all actives have a fitted effect of over 35% in size
In short: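 Fluorescent calcium dye reports M1 activation in stably transfected CHO cells. Compounds, 15 concentrations, added after 1 h dye loading at 37 C; kinetic reading at 1 sec intervals.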

[16] = cAMP Responsive Elements (CRE) small molecule agonists, cell-based qHTS assay (AID 1963590)
In short: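 Compound exposure lasted 3 h at 37 C/5% CO2 in CRE-bla HEK 293T cells grown in assay medium with 10% dialyzed FBS and 25 mM HEPES. Reporter signal came from LiveBLAzer B/G FRET substrate, 2 h, room temperature.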

[17] = cAMP Responsive Elements (CRE) small molecule antagonists, cell-based qHTS assay (AID 1963591; active means well fitted inhibition curve with a large enough effect in the signal ratio in the repeat runs, not every such curve was filed as active; the % refers to the signal ratio)
In short: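 Stimulation used NKH477 at a final 0.25 uM for 3 h in compound-treated CRE-bla HEK293T cells, seeded 18 h beforehand. Reporter activity was measured with LiveBLAzer B/G FRET substrate after 2 h at room temperature.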

[18] = target: D(2) dopamine receptor (Homo sapiens) (UniProt P14416); assay: Dopamine D2 receptor (DRD2) small molecule agonists, cell-based qHTS assay (AID 1963594); further: nearly all actives have a fitted effect of over 35% in size
D(2) dopamine receptor (Homo sapiens), sequence (P14416 whole entry, looked up): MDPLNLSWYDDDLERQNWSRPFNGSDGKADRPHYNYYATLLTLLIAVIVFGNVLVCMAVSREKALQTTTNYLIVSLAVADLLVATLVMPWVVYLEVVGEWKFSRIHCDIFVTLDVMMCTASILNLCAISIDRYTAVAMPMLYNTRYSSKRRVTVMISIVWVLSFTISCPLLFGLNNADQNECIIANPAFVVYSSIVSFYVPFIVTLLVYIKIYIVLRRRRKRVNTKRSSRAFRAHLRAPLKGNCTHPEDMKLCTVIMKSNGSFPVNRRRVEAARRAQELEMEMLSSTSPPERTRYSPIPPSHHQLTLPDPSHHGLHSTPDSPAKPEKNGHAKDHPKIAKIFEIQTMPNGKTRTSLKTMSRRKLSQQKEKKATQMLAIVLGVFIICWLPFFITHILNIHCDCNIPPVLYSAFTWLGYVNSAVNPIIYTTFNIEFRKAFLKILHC
In short: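 HEK293 cells stably expressing human DRD2, pre-treated with PDE inhibitor Ro20-1724 (0.1 mM final) and compound 10 min at room temperature, then stimulated with NKH477 (200nM […]) for 30 min. cAMP read by HTRF (665/620 nm).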

[19] = target: Beta-2 adrenergic receptor (Homo sapiens) (UniProt P07550); assay: Adrenergic beta2 receptor (ADRB2) small molecule antagonists, cell-based qHTS assay (AID 1963592); further: series mostly up to about 92 µM; nearly all actives have a fitted effect of over 50% in size
Beta-2 adrenergic receptor (Homo sapiens), sequence (P07550 whole entry, looked up): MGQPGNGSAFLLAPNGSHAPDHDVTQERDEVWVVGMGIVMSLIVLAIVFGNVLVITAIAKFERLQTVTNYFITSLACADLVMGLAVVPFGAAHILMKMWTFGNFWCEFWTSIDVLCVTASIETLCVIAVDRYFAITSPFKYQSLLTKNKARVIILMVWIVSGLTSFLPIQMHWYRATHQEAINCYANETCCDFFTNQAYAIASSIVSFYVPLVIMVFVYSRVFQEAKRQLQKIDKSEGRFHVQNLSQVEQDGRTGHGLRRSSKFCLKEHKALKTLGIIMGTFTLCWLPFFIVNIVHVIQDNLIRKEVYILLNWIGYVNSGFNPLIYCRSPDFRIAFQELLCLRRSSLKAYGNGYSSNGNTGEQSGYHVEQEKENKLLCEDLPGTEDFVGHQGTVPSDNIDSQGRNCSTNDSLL
In short: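 Assay format: CHO-ADRB2 cells, 18-20hr seeding at 37C/5% CO2, then compound plus 1nM isoproterenol agonist mix for 0.5hr RT. Homogeneous time-resolved fluorescence cAMP detection after 1hr, expressed as 665/615 nm ratio.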

[20] = target: D(2) dopamine receptor (Homo sapiens) (UniProt P14416); assay: Dopamine D2 receptor (DRD2) small molecule antagonists, cell-based qHTS assay (AID 1963595; active means well fitted inhibition curve with a large enough effect in the signal ratio in the repeat runs, with a control signal flat; the % refers to the signal ratio)
In short: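 Antagonism was scored as restored cAMP in HEK293-DRD2 cells. These cells were stimulated with 200 nM NKH477 and 12 nM quinpirole for 30 min at room temperature, in the presence of 0.1 mM Ro20-1724.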
On the % scale 0 is the no-effect control and ±100 the full control effect.

CCCC(C)C(=O)OCC (stereo not given)
inactive: Potency [1] | Potency [2] | Potency [3] | outcome [4] | outcome [5] | Potency [6] | Potency [7] | Potency [8] | Potency [9] | Potency [10] | Potency [11] | Potency [12] | Potency [13] | Potency [14] | Potency [15] | Potency [16] | Potency [17] | Potency [18]

[Cl][Sc]([Cl])[Cl]
inactive: Potency [1] | Potency [2] | Potency [3] | outcome [4] | outcome [5] | Potency [6] | Potency [7] | Potency [8] | Potency [9] | Potency [10] | Potency [11] | Potency [12] | Potency [13] | Potency [14] | Potency [15] | Potency [16] | Potency [17] | Potency [19] | Potency [20]

OC1CCC(C2CCCCC2)CC1 (stereo not given)
inactive: Potency [1] | Potency [2] | Potency [3] | outcome [4] | outcome [5] | Potency [6] | Potency [7] | Potency [8] | Potency [9] | Potency [10] | Potency [11] | Potency [12] | Potency [13] | Potency [14] | Potency [15] | Potency [16] | Potency [17] | Potency [18] | Potency [20]

CC(O)c1ccccc1 (stereo not given)
inactive: Potency [1] | Potency [2] | Potency [3] | outcome [4] | outcome [5] | Potency [6] | Potency [7] | Potency [8] | Potency [9] | Potency [10] | Potency [11] | Potency [12] | Potency [13] | Potency [14] | Potency [15] | Potency [16] | Potency [17] | Potency [19] | Potency [18] | Potency [20]

O=C(Nc1cccc(C2=NCCN2)c1)Nc1cccc(C2=NCCN2)c1
inactive: activity change, negative = cytotoxicity [1] 19.9% [at 19 µM] | activity, positive = activation [2] -4.28% [at 19 µM] | activity change [3] -0.181% [at 11.8 µM, active compounds read high] | activation [4] -0.538% [at 15.8 µM] | activation [5] 2.04% [at 11.8 µM] | activation [6] -0.295% [at 13.5 µM] | activation [7] -1.12% [at 13.6 µM] | activity change, negative = cytotoxicity [8] 1.91% [at 13.5 µM] | activity change, negative = cytotoxicity [9] 0.748% [at 13.5 µM] | activity change, negative = cytotoxicity [10] -8.13% [at 13.5 µM] | activation [11] 1.58% [at 13.5 µM] | activity, negative = inhibition [12] -37.2% [at 12.7 µM] | activation [13] 1.02% [at 15.9 µM] | activity, negative = inhibition [14] -4.67% [at 12.6 µM] | activation [15] -0.0869% [at 15.8 µM] | activation [16] -0.37% [at 19 µM] | activity change, negative = inhibition [17] -6.62% [at 18.9 µM] | activation [18] -15.4% [at 19 µM] | activity change, negative = inhibition [20] -4.58% [at 18.9 µM]

CCc1cccc(C)c1
inactive: Potency [1] | Potency [2] | Potency [3] | outcome [4] | outcome [5] | Potency [6] | Potency [7] | Potency [8] | Potency [9] | Potency [10] | Potency [11] | Potency [12] | Potency [13] | Potency [14] | Potency [15] | Potency [16] | Potency [17] | Potency [19] | Potency [18] | Potency [20]

CCC(=O)CC(C)CC (stereo not given)
inactive: activity change, negative = cytotoxicity [1] 1.61% [at 0.349 µM] | activity, positive = activation [2] -3.45% [at 0.349 µM] | activity change [3] -1.45% [at 0.217 µM, active compounds read high] | activation [4] -1.52% [at 0.29 µM] | activation [5] -0.478% [at 0.217 µM] | activation [6] -0.0354% [at 0.249 µM] | activation [7] -2.6% [at 0.249 µM] | activity change, negative = cytotoxicity [8] -9.86% [at 0.249 µM] | activity change, negative = cytotoxicity [9] 1.72% [at 0.249 µM] | activity change, negative = cytotoxicity [10] 22.9% [at 0.249 µM] | activation [11] 5.1% [at 0.249 µM] | activity, negative = inhibition [12] 14.6% [at 0.233 µM] | activation [13] 6.03% [at 0.292 µM] | activity, negative = inhibition [14] -17.2% [at 0.232 µM] | activation [15] 0.0292% [at 0.29 µM] | activation [16] 0.0521% [at 0.349 µM] | activity change, negative = inhibition [17] 1.08% [at 0.349 µM] | activity change, negative = inhibition [19] 7.63% [at 0.349 µM] | activation [18] -3.53% [at 0.349 µM] | activity change, negative = inhibition [20] 8.77% [at 0.348 µM]
